Results on 27 compounds are retold here after PubChem BioAssay AID504332 (National Center for Advancing Translational Sciences (NCATS), 2011).

Among all 350,000 compounds or so, about 31,000 (8.9%) were called active. Entries that show only a call come without a potency. Roughly 15% stayed inconclusive and do not appear here. The sample holds actives, similar compounds and a random draw of the others, so the mix is not that of the screen. A number with no mark means an inactive call. Calls come from the whole dose curve; as a rule, active = well fitted inhibition curve with a large enough effect; inconclusive = small, poorly fitted or top-dose-only effect; inactive = no such curve, though single readings can be large or run the other way.
Potency is the fitted concentration of half-maximal effect.

Chain of Histone-lysine N-methyltransferase EHMT2 (Homo sapiens) (Q96KQ7 913-1193 limits assumed): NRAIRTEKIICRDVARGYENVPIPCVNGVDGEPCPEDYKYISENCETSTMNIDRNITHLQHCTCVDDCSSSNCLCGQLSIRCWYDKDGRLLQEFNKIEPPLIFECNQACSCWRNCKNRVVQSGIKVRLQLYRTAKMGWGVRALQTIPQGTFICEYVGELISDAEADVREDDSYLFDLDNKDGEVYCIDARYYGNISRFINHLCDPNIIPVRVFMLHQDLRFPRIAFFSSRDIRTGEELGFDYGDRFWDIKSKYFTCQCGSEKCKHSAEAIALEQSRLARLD

For the experiment, the target named is Histone-lysine N-methyltransferase EHMT2 (Homo sapiens) (UniProt Q96KQ7). The experiment in a line: qHTS Assay for Inhibitors of Histone Lysine Methyltransferase G9a. Note: nearly all actives have a fitted effect of over 75% in size. Conditions: G9a H3K9 monomethylation, AlphaScreen, 2 h; series mostly up to 59 µM. In a few lines:
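G9a (20 nM) was preincubated 15 min with compound, then reacted 2 h at room temperature with 500 nM biotin-H3K9 peptide and 20 µM SAM. Monomethyl-H3K9 detected by AlphaScreen using anti-H3K9me1 antibody.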
(qHTS replaces the single test concentration by a dilution series.)
Consider `COc1ccc(C2CC(=O)N(Cc3ccccc3C)c3c2c(C)nn3-c2nc(C)cc(C)n2)c(OC)c1` (configuration not stated), for which the Potency result is “inactive”.

As for `COc1cc(NC(=O)N2CCOCC2)cc(OC)c1`, the Potency entry is “inactive”.

Turning to `Cc1c(NC(=O)Nc2ccccc2)cccc1[N+](=O)[O-]`, the activity, negative = inhibition is 15.3% [at 102 µM].

As for `Cc1cc(OC(=O)c2ccccc2)c([N+](=O)[O-])c(=O)[nH]1`, the Potency entry was “inactive”.

Consider `CCn1c(CNS(=O)(=O)c2ccc(Cl)cc2)n[nH]c1=S`, for which the Potency was 28.2 µM (active).

As to `O=C(c1ccc(Oc2ccc(Cl)cc2)c([N+](=O)[O-])c1)N1CCCC1`, the Potency result was “inactive”.

For `CC(NC(=S)NC1CCCCC1)C(c1ccccc1)N1CCOCC1` (configuration not stated), the Potency result is “inactive”.

As to `COc1ccc(NC(=O)CN(C)CC(=O)Nc2cccc(C(F)(F)F)c2)cc1`, the Potency entry was “inactive”.

As to `CCCOc1ccc(C(=O)NCCc2ccccc2)cc1`, the activity, negative = inhibition is 3.8% [at 102 µM].

Regarding `N#Cc1c(-c2ccccc2)cc(-c2ccccc2)nc1SCC(=O)O`, the Potency is 11.2 µM (active).

Turning to `COc1ccc(NCCc2ccccn2)cc1`, the Potency was 39.8 µM (active).

Consider `Cc1ccc(-n2c(CNc3ccc(F)cc3)nnc2SCC(=O)N2CCOCC2)cc1`, for which the Potency entry is “inactive”.

In the case of `CO/N=C/c1ccc(N2CCN(C(=O)c3cccc(Cl)c3)CC2)c([N+](=O)[O-])c1`, the Potency is 14.1 µM (active).

Turning to `Cc1cc(C)cc(NS(=O)(=O)Cc2ccccc2)c1`, the Potency entry is “inactive”.

In the case of `O=C(NCc1ccc(Cl)cc1)C(=O)NCC1CCCN1S(=O)(=O)c1cccs1` (configuration not stated), the Potency entry is “inactive”.

Regarding `COc1ccc(NC(=O)C(=O)NCC(=O)Nc2cccc(C(F)(F)F)c2)cc1`, the Potency entry was “inactive”.

As for `O=S(=O)(c1ccc(C2CCCCC2)cc1)N1CCN(c2ccc(Cl)c(Cl)c2)CC1`, the Potency result is “inactive”.

Turning to `COc1ccc(S(=O)(=O)N2CCOCC2)cc1C(=O)NC1CCCCC1`, the Potency entry was “inactive”.

For the compound `COc1ccccc1N1CCN(c2ncnc3onc(-c4ccc(F)cc4)c23)CC1`, the Potency result is “inactive”.

In the case of `O=C(Oc1cccc(C(=S)N2CCOCC2)c1)c1cccc(Cl)c1`, the Potency entry was “inactive”.

With `C=CCn1c(SCC(=O)/C(C#N)=C(\C)N)nc2sc(C)c(C)c2c1=O`, the Potency entry is “inactive”.

For the compound `COc1cc(C(=O)OCc2ccc([N+](=O)[O-])cc2)cc(OC)c1OC`, the Potency entry was “inactive”.

For `Cc1cc2nc(SCCN3CCOCC3)[nH]c2cc1C`, the Potency result is “inactive”.

`CN(C)CCOCCOc1ccc(Cl)c2ccccc12`: the Potency is 14.1 µM (active).

For `COc1ccc(/C=N/Nc2cc(N3CCOCC3)nc(C)n2)c(OC)c1`, the Potency entry is “inactive”.

In the case of `CCOc1ccc(Nc2nc(Cl)nc(N3CCN(c4ccc(OC)cc4)CC3)n2)cc1`, the Potency is 12.6 µM (active).

Regarding `C=CCNC(=S)N1CCc2[nH]c3ccccc3c2C1`, the activity, negative = inhibition is 0.317% [at 102 µM].
